In experiment [1] the target is Retinaldehyde dehydrogenase 3 (Homo sapiens) (UniProt P47895). The experiment in a line: qHTS for Inhibitors of the Aldehyde Dehydrogenase Family (ALDH1A3) Primary screen (AID 2061315).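 Also: plate controls were DMSO vehicle for no effect and reference inhibitor for full effect.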 Background: Quantitative high-throughput screening tests each substance at several concentrations.
Experiment [2] in a line: BET inhibitor-based combinations targeting novel dependencies in MECOM-rearranged (r) AML: SET-2 cell line (AID 2202231). Also: nearly all actives have a fitted effect of over 35% in size. Also: potency is read from the fitted curve at half-maximal effect.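 As to viability: plate controls were DMSO treated cells for no effect and wells without cells for full effect.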 The note with it: SET-2 AML cells viability, CellTiter-Glo luminescence, 48 h; viability: active compounds read low, concentration not given here. The procedure, abridged:
(§1)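 500 cells/well; 11-pt dose curve; 48 h, standard incubator; CellTiter-Glo luminescence after 15 min RT; DMSO/empty-well normalization; AUC plus Z-AUC (mean-centered within each line).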
For orientation: Cellular ATP, detected with luciferase, serves as a proxy for viable cell number.

Experiment [3] in a line: BET inhibitor-based combinations targeting novel dependencies in MECOM-rearranged (r) AML: OCI-AML3 cell line (AID 2202232). Also: nearly all actives have a fitted effect of over 35% in size. Also: potency is read from the fitted curve at half-maximal effect. The note with it: Potency: OCI-AML3 viability. The gist of the method:
as §1

Experiment [4] is described as follows: BET inhibitor-based combinations targeting novel dependencies in MECOM-rearranged (r) AML: MV-4-11 cell line (AID 2202233). Also: nearly all actives have a fitted effect of over 45% in size. Also: potency is read from the fitted curve at half-maximal effect. The gist of the method: (§2)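 Cells were plated at 500 per well and exposed to each drug across an 11-point dose range for 48 hr at standard incubator conditions. Viability was read by CellTiter-Glo luminescence, and activity was expressed as AUC and per-cell-line Z-transformed AUC.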

The nature of experiment [5]: BET inhibitor-based combinations targeting novel dependencies in MECOM-rearranged (r) AML: HNT-34 cell line (AID 2202234). Also: nearly all actives have a fitted effect of over 35% in size. Also: potency is read from the fitted curve at half-maximal effect. The gist of the method:
as §2

The nature of experiment [6]: BET inhibitor-based combinations targeting novel dependencies in MECOM-rearranged (r) AML: UCSD-AML1 cell line (AID 2202235). Also: nearly all actives have a fitted effect of over 40% in size. Also: potency is read from the fitted curve at half-maximal effect. The procedure, abridged:
as §2

The nature of experiment [7]: BET inhibitor-based combinations targeting novel dependencies in MECOM-rearranged (r) AML: AML-191 cell line (AID 2202236; also: nearly all actives have a fitted effect of over 35% in size; also: potency is read from the fitted curve at half-maximal effect). The procedure, abridged: as §1
Experiment [8] is described as follows: BET inhibitor-based combinations targeting novel dependencies in MECOM-rearranged (r) AML: AML-194 cell line (AID 2202237; also: nearly all actives have a fitted effect of over 40% in size; also: potency is read from the fitted curve at half-maximal effect). The procedure, abridged: as §1

Records with an inconclusive call do not appear. Values without a mark were called inactive. Active and inactive are the calls of the source. Calls follow the shape of the dose curve; as a rule, active = well fitted curve in the direction sought with a large enough effect; inconclusive = small, poorly fitted or top-dose-only effect, or another doubt; inactive = no such curve, though single readings can be large; an effect the other way counts as inactive or inconclusive. Non-standard residues stand in square brackets, D forms with d. Residues, ends and D or L forms follow the SMILES beside them. *: point of attachment. Benzoyl(4-tBu) = CC(C)(C)c1ccc(C(=O)*)cc1; Lys(Et2) = CCN(CC)CCCC[C@H](N)C(=O)O

For the molecule `Nc1nccn2c(C3CCC(C(=O)O)CC3)nc(-c3cc4cccc(Cl)c4[nH]3)c12` (stereo not drawn), the Potency entry in experiment [1] is “inactive”. The Potency in experiment [2] was 7420 nM (active); in experiment [3], 4680 nM (active); in experiment [4] it was 2350 nM (active); in experiment [5], 1480 nM (active); in experiment [6] it was 1050 nM (active).
Usually viability stands for a read-out of living cells in per cent, often relative to untreated cells. Turning to `COc1ccc(Oc2cc(NCCC(F)(F)F)c3ncc(-c4ccc(C(=O)NC5CC5)c(C)c4)n3n2)c(F)c1F`, the viability in experiment [2] was 80.2%. Further, the Potency in experiment [3] is 23.5 nM (active); in experiment [4] it was 66.1 nM (active); in experiment [5] it was 417 nM (active).
Consider `COc1cc(C)[nH]c(=O)c1CN1CCc2c(Cl)cc([C@H](OC)C3COC3)c(Cl)c2C1=O`, for which the viability in experiment [2] was 112%. Also, the Potency entry in experiment [3], in experiment [4], in experiment [5], in experiment [6] and in experiment [7] was “inactive” each time.
As to `Cc1c[nH]c2nc(Nc3ccc(N4CCN(C)CC4)c(F)c3)nc(-c3cccc(CC#N)c3)c12`, the Potency is 2630 nM (active) in experiment [2]; 2950 nM (active) in experiment [3]; 33.2 nM (active) in experiment [4]; 662 nM (active) in experiment [5]; 742 nM (active) in experiment [6]; 742 nM (active) in experiment [7]. In addition, in experiment [8], the Potency is 833 nM (active).
On to `Nc1cccc2c1CN([C@H]1CCC(=O)NC1=O)C2=O`, for which the viability in experiment [2] is 111%. Besides, the Potency result in experiment [3], in experiment [4], in experiment [6], in experiment [7] and in experiment [8] was “inactive” in each case. For the same molecule, in experiment [5], the Potency was 1180 nM (active).
Regarding `CN1C(=O)[C@@H](NC(=O)c2n[nH]c(Cc3ccccc3)n2)COc2ccccc21`, the viability in experiment [2] is 110%. The Potency entry in experiment [3], in experiment [4], in experiment [5], in experiment [6] and in experiment [7] was “inactive” in each case.
For the molecule `COc1ccc(S(=O)(=O)N[C@@H](CNc2nc(C)nc(N3CCC(c4ccc5c(n4)NCCC5)CC3)c2C)C(=O)O)cc1`, the viability in experiment [2] was 111%. For the same molecule, the Potency result in experiment [3], in experiment [4], in experiment [5], in experiment [6], in experiment [7] and in experiment [8] was “inactive” in each case.
Regarding `COC1CCC(N2C(=O)CNc3ncc(-c4ccc(C(C)(C)O)nc4)nc32)CC1` (stereo not drawn), the Potency was 7420 nM (active) in experiment [2]; 5250 nM (active) in experiment [3]; 3720 nM (active) in experiment [4]; 2350 nM (active) in experiment [5]; 525 nM (active) in experiment [6]; 5900 nM (active) in experiment [7]. Besides, the Potency in experiment [8] is 1660 nM (active).
On to `CN[C@H]1CN(c2ccc3c(=O)c(C(=O)O)cn(-c4nccs4)c3n2)C[C@@H]1OC`, for which the Potency in experiment [2] was 2410 nM (active); in experiment [3], 1080 nM (active); in experiment [4], 270 nM (active); in experiment [5], 679 nM (active); in experiment [6], 855 nM (active); in experiment [7], 1350 nM (active). For the same molecule, the Potency in experiment [8] was 1520 nM (active).
Turning to `CN(Cc1ccc(/C=C/C(=O)NO)cc1)CC12CC3CC(CC(C3)C1)C2`, the Potency in experiment [2] was 105 nM (active); in experiment [3], 148 nM (active); in experiment [4] it was 93.4 nM (active); in experiment [5] it was 148 nM (active); in experiment [6], 132 nM (active); in experiment [7] it was 148 nM (active).
With `CCN(CC)CCCC[C@H](NC(=O)[C@H](CC(C)C)NC(=O)[C@H](C)NC(=O)[C@H](Cc1ccccc1)NC(=O)c1ccc(C(C)(C)C)cc1)C(=O)N[C@@H](CO)C(=O)OC` ({Benzoyl(4-tBu)}-FAL[Lys(Et2)]S-OMe), the viability in experiment [2] is 71.5%. For the same molecule, the Potency result in experiment [3], in experiment [4], in experiment [5], in experiment [6] and in experiment [7] was “inactive” each time.
As to `CC(=NNC(=O)c1cccc(S(=O)(=O)N2CCOCC2)c1)c1cc(Cl)ccc1O`, the Potency was 6610 nM (active) in experiment [2]; 5250 nM (active) in experiment [3]; 7420 nM (active) in experiment [4]; 2630 nM (active) in experiment [5]; 5250 nM (active) in experiment [6]; 2090 nM (active) in experiment [7]. Further, the Potency in experiment [8] is 4680 nM (active).
Regarding `CCS(=O)(=O)Nc1ccc(Oc2ccc(F)cc2F)c(-c2cn(C)c(=O)c3[nH]ccc23)c1`, the Potency in experiment [2] is 52.5 nM (active); in experiment [3] it was 11.8 nM (active); in experiment [4], 8.3 nM (active); in experiment [5], 74.2 nM (active); in experiment [6], 132 nM (active); in experiment [7], 74.2 nM (active).
Regarding `CC(=O)N1c2ccc(-c3ccc(C(=O)O)cc3)cc2[C@H](Nc2ccc(Cl)cc2)C[C@@H]1C`, the Potency was 372 nM (active) in experiment [2]; 66.1 nM (active) in experiment [3]; 93.4 nM (active) in experiment [4]; 468 nM (active) in experiment [5]; 1320 nM (active) in experiment [6]; 468 nM (active) in experiment [7].
Turning to `CO[C@@H]1[C@@H](O)[C@H](O)[C@@H](n2c3c(Cl)cccc3c3c4c(c5c6cccc(Cl)c6[nH]c5c32)C(=O)NC4=O)O[C@H]1CO`, the Potency was 1320 nM (active) in experiment [2]; 1320 nM (active) in experiment [3]; 934 nM (active) in experiment [4]; 590 nM (active) in experiment [5]; 1050 nM (active) in experiment [6]; 2350 nM (active) in experiment [7]. Moreover, the Potency in experiment [8] is 1320 nM (active).
With `C[C@@H]1C[C@H](N)C[C@H](c2ccncc2NC(=O)c2ccc(F)c(-c3c(F)cccc3F)n2)C1`, the Potency in experiment [2] is 18600 nM (active); in experiment [3], 16600 nM (active); in experiment [4] it was 5250 nM (active); in experiment [5], 5250 nM (active); in experiment [6], 132 nM (active); in experiment [7], 10500 nM (active). Also, the Potency in experiment [8] was 5900 nM (active).
For `O=c1c(-c2ccc(O)cc2)coc2c([C@@H]3O[C@H](CO)[C@@H](O)[C@H](O)[C@H]3O)c(O)ccc12`, in experiment [2], the viability is 113%. Moreover, the Potency entry in experiment [3], in experiment [4], in experiment [5], in experiment [6] and in experiment [7] was “inactive” in each case.

Values taken from PubChem BioAssay (NCATS).
